The results in this text go back to PubChem BioAssay.

Calls of active or inactive are those of the source. Unless noted, no rule for the calls is given here.

Assay [1] can be described thus: anti-His antibody binders, primary screen, artefact control for SMM control protein annotation, biochemical, small-molecule microarray, 635 nm fluorescence (AID 1128).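 Also: score merges feature fluorescence with signal-to-noise for each printed compound spot.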 Particulars: anti-His Alexa647 antibody binding, higher = more signal.
Assay [2] has as its system Human papillomavirus type 1a E7 protein (residues 1-88). Nature of the assay: HPV1a E7 small-molecule binders, primary screen, biochemical, small-molecule microarray, residues 1-88, 635 nm (AID 1129). Particulars: small-molecule microarray binding, fluorescence 635 nm; higher = more signal.
In assay [3] the target is Focal adhesion kinase 1 (Homo sapiens) (UniProt Q05397). In words: small-molecule microarray binders of FAK, primary screen, biochemical, 635/667 nm fluorescence, BSA, DTT (AID 1130).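 Also: composite of spot emission at 667 nm and signal to noise over triplicate slides.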 Particulars: PTK2 binding, 635 nm fluorescence, higher = more signal.
Focal adhesion kinase 1 (Homo sapiens), sequence (Q05397 whole entry, looked up): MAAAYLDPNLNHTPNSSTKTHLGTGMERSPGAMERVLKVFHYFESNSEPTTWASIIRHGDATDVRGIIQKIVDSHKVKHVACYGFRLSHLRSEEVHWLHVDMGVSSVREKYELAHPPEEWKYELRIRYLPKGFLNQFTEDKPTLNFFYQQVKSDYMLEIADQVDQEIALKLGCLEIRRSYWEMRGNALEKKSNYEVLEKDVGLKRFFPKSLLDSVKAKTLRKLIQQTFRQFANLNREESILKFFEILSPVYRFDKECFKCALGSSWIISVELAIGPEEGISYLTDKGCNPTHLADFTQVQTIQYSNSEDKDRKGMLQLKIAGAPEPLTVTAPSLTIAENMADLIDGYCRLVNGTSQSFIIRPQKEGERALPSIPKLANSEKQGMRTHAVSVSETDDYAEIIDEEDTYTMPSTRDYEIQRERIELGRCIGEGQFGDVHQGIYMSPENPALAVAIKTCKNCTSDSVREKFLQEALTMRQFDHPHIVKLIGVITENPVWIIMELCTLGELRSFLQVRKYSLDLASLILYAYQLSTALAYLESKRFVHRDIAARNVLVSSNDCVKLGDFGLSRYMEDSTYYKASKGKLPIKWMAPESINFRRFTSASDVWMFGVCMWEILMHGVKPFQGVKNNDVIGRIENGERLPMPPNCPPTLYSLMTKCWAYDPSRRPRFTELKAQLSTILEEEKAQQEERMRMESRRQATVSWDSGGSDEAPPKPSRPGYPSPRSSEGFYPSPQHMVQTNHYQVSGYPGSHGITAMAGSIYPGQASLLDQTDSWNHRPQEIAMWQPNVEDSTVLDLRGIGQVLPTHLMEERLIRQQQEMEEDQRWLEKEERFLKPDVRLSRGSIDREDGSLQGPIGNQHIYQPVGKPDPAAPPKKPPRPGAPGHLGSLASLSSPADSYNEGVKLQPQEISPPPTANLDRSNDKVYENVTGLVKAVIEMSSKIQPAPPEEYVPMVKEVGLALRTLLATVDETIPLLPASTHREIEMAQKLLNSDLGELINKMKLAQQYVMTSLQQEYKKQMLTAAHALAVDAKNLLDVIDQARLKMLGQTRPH
Assay [4] has as its system Fibrinogen (Alexa647-labelled). In words: fibrinogen binders on compound microarrays, profiling panel, artefact control for SMM control-protein annotation, biochemical, small-molecule microarray, 635/667 nm fluorescence (AID 1131).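 Also: z-score merges 667 nm fluorescence with per-spot signal-to-noise over triplicate slides.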 Particulars: fibrinogen-A647 binding fluorescence, higher = more signal.
Assay [5] has as its target Follistatin (Homo sapiens) (UniProt P19883). Nature of the assay: follistatin binders on small-molecule microarrays, primary screen, biochemical, small-molecule microarray, 635/667 nm fluorescence (AID 1132). The settings on record: FST binding, 635 nm fluorescence, higher = more signal.
In assay [6] the target is Fibroblast growth factor 2 (Homo sapiens) (UniProt P09038). Nature of the assay: FGF2 binders on small-molecule microarrays, primary screen, biochemical, small-molecule microarray, 635/667 nm fluorescence (AID 1133). The settings on record: small-molecule microarray binding, FGF2, fluorescence 635/667; higher = more signal.
Fibroblast growth factor 2 (Homo sapiens), sequence (P09038 whole entry, looked up): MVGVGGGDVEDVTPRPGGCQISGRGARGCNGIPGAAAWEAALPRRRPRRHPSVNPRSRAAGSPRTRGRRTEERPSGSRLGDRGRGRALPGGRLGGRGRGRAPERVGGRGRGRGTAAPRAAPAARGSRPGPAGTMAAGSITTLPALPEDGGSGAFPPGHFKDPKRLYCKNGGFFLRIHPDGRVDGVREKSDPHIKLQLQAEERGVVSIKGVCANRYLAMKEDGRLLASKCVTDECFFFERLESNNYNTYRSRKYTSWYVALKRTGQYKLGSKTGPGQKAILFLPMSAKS
Assay [7] in a line: mitochondrial membrane potential change in A549 cells, profiling panel, cell-based, JC-1 fluorescence, basal, 24 h, 100 nL (AID 1138).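 Also: A549 lung adenocarcinoma cells under basal conditions with no added stimulus; test concentration not given here.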 The settings on record: higher = more signal.
The subject of assay [8] is Lefty1. Nature of the assay: Lefty1 binders on small-molecule microarrays, primary screen, biochemical, small-molecule microarray, 635/667 nm fluorescence (AID 1139). Particulars: small-molecule microarray binding, fluorescence 635/667; higher = more signal.
For assay [9], the system named is wheat germ agglutinin (Triticum aestivum), Alexa647-labelled. In words: wheat germ agglutinin binders on compound microarrays, profiling panel, artefact control for SMM control-protein annotation, biochemical, small-molecule microarray, 635/667 nm fluorescence (AID 1140).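 Also: score merges 667 nm feature emission with signal to noise over triplicate slides.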 The settings on record: WGA-A647 binding, 635 nm fluorescence, higher = more signal.
Assay [10] concerns the target Luciferin 4-monooxygenase (Photinus pyralis) (UniProt P08659). In words: firefly luciferase enzyme inhibitors, primary screen, biochemical, luminescence, purified enzyme, 2006 set (AID 1141).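 Also: cell-free assay with purified firefly luciferase at 100 ng per well in PBS; test concentration not given here.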 The settings on record: SteadyGlo luminescence, 30 min, higher = more signal, called active from +8 up or from −8 down.
For assay [11], the system named is Wnt5a (protein binding on small-molecule microarray). In words: Wnt5a binders on small-molecule microarray, primary screen, biophysical, 635/667 nm fluorescence (AID 1142).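 Also: fluorescence read at 667 nm with signal to noise per printed feature.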 The settings on record: 635 nm fluorescence, higher = more signal.
Assay [12] in a line: cell viability in Huh7 cells, primary screen, cytotoxicity control for HCV replication inhibitor project, CellTiter-Glo luminescence, basal, 48 h (AID 1143).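 Also: Huh7 hepatoma cells carrying a hepatitis C replication reporter with no stimulus; test concentration not given here.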 Particulars: Huh7 HCV replicon, higher = more signal, called active from +8 up or from −8 down. (In general: In ATP-based viability assays light output follows the ATP content of the culture.)
Assay [13] in a line: P. aeruginosa biofilm formation inhibitors, primary screen, PAO1 strain, BacTiter-Glo luminescence, LB-PBS (AID 1144). The settings on record: 12 h, higher = more signal.
A short description of assay [14]: CREB reporter modulators without forskolin, primary screen, cell-based, PC12, CRE-LacZ reporter, unstimulated (AID 1145). The settings on record: no forskolin, luminescence, 4.5 h, higher = more signal, called active from +8 up or from −8 down.
Assay [15] can be described thus: CREB reporter modulators under forskolin, primary screen, cell-based, PC12, CRE-LacZ reporter, forskolin-stimulated (AID 1146).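 Also: PC12 cells with 6xCRE LacZ reporter stimulated by forskolin 10 µM; beta-galactosidase reporter signal reflecting CREB driven transcription.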 The settings on record: luminescence, 4.5 h, higher = more signal, called active from +8 up or from −8 down.
For assay [16], the target named is Streptavidin (Streptomyces avidinii) (UniProt P22629). Nature of the assay: streptavidin binders on small-molecule microarray, primary screen, artefact control for SMM compound annotation, biophysical, 635/667 nm fluorescence (AID 1147).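 Also: signal reflects streptavidin binding to arrayed compounds as a control protein.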 Particulars: streptavidin binding, higher = more signal.
Streptavidin (Streptomyces avidinii), sequence (P22629 whole entry, looked up): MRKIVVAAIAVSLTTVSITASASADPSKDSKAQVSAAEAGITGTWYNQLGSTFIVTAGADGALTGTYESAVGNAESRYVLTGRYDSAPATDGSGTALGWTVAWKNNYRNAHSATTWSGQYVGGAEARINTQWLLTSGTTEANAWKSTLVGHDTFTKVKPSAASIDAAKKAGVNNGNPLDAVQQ
Assay [17] is described as follows: small-molecule binders of probe aInhba, primary screen, biochemical, small-molecule microarray, 635/667 nm fluorescence (AID 1148).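 Also: score merges 667nm spot fluorescence with signal-to-noise for antibody binding to printed compounds.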 Particulars: higher = more signal.
In assay [18] the target is Torsin-1A (Homo sapiens) (UniProt O14656). Nature of the assay: torsin A binders from cell lysate, primary screen, small-molecule microarray, wild-type, 635/667 nm (AID 1149). Particulars: COS7 hTOR1A-WT lysate, 635 nm fluorescence, higher = more signal.
Torsin-1A (Homo sapiens), sequence (O14656 whole entry, looked up): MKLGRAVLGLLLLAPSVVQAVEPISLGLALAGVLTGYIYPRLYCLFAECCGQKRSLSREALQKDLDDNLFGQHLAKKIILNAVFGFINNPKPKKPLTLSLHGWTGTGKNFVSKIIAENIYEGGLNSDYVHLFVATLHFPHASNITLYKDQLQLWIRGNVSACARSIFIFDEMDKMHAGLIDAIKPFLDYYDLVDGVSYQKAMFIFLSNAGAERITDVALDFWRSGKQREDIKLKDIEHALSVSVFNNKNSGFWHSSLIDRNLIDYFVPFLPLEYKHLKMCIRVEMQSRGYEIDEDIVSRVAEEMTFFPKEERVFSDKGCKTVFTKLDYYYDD
Assay [19] has the same target. Nature of the assay: small-molecule binders of mutant TOR1A in lysate, primary screen, cell lysate, small-molecule microarray, COS7 lysate, 635/667 nm fluorescence (AID 1150).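 Also: score pools 667 nm emission and signal to noise measuring lysate protein binding.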 Particulars: COS7 hTOR1A mutant lysate, 635 nm fluorescence, higher = more signal.
In assay [20] the test system is Sonic hedgehog protein (Shh). Nature of the assay: small-molecule binders of Shh protein, primary screen, biochemical, small-molecule microarray, 635/667 nm fluorescence (AID 1151).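 Also: Shh protein binding to compounds spotted on small-molecule microarray slides; score combines spot fluorescence intensity with signal-to-noise across triplicate slides.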 Particulars: small-molecule microarray binding, 635 nm fluorescence; higher = more signal.

Luciferin 4-monooxygenase (Photinus pyralis), sequence (P08659 whole entry, looked up): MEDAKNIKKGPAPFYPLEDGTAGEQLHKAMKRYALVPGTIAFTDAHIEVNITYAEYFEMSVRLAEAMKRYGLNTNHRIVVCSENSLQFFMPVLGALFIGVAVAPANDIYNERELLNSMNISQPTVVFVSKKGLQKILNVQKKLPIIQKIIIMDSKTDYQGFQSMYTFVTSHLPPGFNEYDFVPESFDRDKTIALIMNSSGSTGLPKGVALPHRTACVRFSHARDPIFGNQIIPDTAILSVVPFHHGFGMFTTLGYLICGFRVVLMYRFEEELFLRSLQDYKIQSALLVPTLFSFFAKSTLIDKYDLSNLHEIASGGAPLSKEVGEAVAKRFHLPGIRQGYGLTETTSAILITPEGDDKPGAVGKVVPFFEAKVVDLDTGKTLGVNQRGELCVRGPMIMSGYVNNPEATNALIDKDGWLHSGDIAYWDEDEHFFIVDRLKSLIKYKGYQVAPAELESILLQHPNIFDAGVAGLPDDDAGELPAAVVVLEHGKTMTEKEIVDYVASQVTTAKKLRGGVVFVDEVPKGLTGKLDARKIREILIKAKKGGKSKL
Follistatin (Homo sapiens), sequence (P19883 whole entry, looked up): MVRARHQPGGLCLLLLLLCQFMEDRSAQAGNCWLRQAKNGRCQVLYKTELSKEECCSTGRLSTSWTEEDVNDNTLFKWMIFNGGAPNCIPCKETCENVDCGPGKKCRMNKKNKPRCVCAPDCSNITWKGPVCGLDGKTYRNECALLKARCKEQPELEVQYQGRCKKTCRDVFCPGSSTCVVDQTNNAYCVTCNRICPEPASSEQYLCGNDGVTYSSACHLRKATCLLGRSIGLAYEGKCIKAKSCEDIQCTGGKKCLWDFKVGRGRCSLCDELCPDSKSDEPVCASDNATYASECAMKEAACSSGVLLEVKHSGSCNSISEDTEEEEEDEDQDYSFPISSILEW

On to `CN1C(=O)C2C=CC(C(O)C3=C[C@H]4C[C@@H](C3)C4(C)C)N(Nc3ccc([N+](=O)[O-])cc3[N+](=O)[O-])C2C1=O` (stereo not given in full), for which the composite z-score worked out at 1.45 in [1]; 1.16 in assay [2]; 0.588 in [3]; 0.978 in [4]; 1.07 in assay [5]; 0.0958 in assay [6]. Also, the composite z-score in assay [8] stood at 0.181; in assay [9] it was 1.02; in assay [11], 0.325; in assay [16], 1.56; in [17], 0.421; in [18], 0.124. Also, the values for the composite z-score in assay [19] and in assay [20] were 0.566 and 0.0842, respectively. Also, the z-score in assay [7] was 0.731; in [10], -0.88 (inactive); in [12], -0.119 (inactive); in assay [13], -0.184 (inactive); in [14] it was 0.443 (inactive); in [15] it was -0.946 (inactive).
Consider `C=CCNC(=O)[C@H]1[C@@H]2C(=O)O[C@@H](c3ccccc3)[C@@H](c3ccccc3)N2[C@@H](c2ccc(OCCO)cc2)[C@]12C(=O)N(C(=O)OCCOC)c1ccc(C#CC3(O)CCCCCC3)cc12`, for which the composite z-score is 0.632 in assay [1]; 1.21 in assay [2]; 1.32 in assay [3]; 0.888 in [4]; 1.36 in [5]; 1.58 in [6]. In addition, the composite z-score was found to be 1.47 in assay [8]; 0.777 in assay [9]; 0.558 in assay [11]; 0.37 in [16]; 0.569 in [17]; 1.79 in assay [18]. For the same molecule, the composite z-score in [19] stood at 0.907; in [20], 1.65. The z-score in [7] is 0.208; in assay [10], -1.86 (inactive); in assay [12] it was -2.88 (inactive); in assay [13] it was -0.148 (inactive); in assay [14], 0.761 (inactive); in [15], 0.309 (inactive).
For the molecule `C=C(CCCC)/C(=C/C[C@@H](OC(=O)c1ccncc1)c1ccc(CO)o1)c1cc(C(=O)OC)ccc1OC`, the composite z-score in assay [1] was 1.94; in [2], 1.23; in [3] it was 0.129; in assay [4] it was 0.889; in [5], 1.16; in assay [6], 0.622. For the same molecule, the composite z-score in assay [8] turned out to be 1.57; in assay [9], 1.18; in assay [11] it was 0.079; in assay [16], 0.707; in assay [17], 0.027; in [18] it was 0.394. The composite z-score is 1.23 in assay [19] and 1.97 in assay [20]. For the same molecule, the z-score is -0.108 in assay [7]; -3.31 (inactive) in [10]; -0.605 (inactive) in assay [12]; 0.363 (inactive) in assay [13]; 6.18 (inactive) in assay [14]; 4.24 (inactive) in [15].
With `O=C1NC(=O)C2C1C=CC(C(O)c1cccs1)N2Nc1ccccn1` (stereo not given), the composite z-score in assay [1] was 1.23; in assay [2], 0.532; in assay [3] it was -0.374; in assay [4], 0.725; in [5], 0.131; in assay [6], 0.0343. In addition, the composite z-score in assay [8] was 0.0773; in assay [9], -0.0456; in assay [11] it was 0.0343; in [16], -0.0099; in assay [17] it was -0.214; in assay [18] it was 0.484. Further, the composite z-score in assay [19] was 0.244; in assay [20], -0.0541. For the same molecule, the z-score was 0.543 in assay [7]; -1.68 (inactive) in [10]; 0.847 (inactive) in assay [12]; -1.39 (inactive) in [13]; -0.712 (inactive) in assay [14]; -1.04 (inactive) in assay [15].
As to `CO[C@H]1O[C@H](CO)[C@@H](OC(=O)Nc2ccc(C(F)(F)F)cc2)[C@H](OC(=O)Nc2ccccc2)[C@@H]1OC(=O)Nc1ccccc1`, the composite z-score in assay [1] was found to be 0.817; in assay [2] it was 1.18; in [3], 0.132; in assay [4], 0.944; in [5], 1.21; in [6] it was 0.21. For the same molecule, the composite z-score in assay [8] is 0.41; in [9], 0.58; in [11], 0.534; in assay [16], 1.08; in [17], -0.0538; in [18] it was 0.146. In addition, the composite z-score was -0.0359 in assay [19] and 0.934 in [20]. For the same molecule, the z-score was -0.191 in assay [7]; -0.72 (inactive) in assay [10]; -3.7 (inactive) in [12]; 0.724 (inactive) in [13]; 0.904 (inactive) in assay [14]; -1.01 (inactive) in assay [15].
